About 79,000 compounds went through this panel and 15% of them were active in at least one assay; those are over-represented in the sample as a whole. Active and inactive are the calls of the source. No stated cut-off is given here; in the data, active means growth inhibition above about 70%; inactive means the rest.
How the values were obtained:
[1] = NCI Yeast Anticancer Drug Screen. Data for the rad50 strain (AID 155);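 further: 0% = growth of vehicle-only cultures of the same strain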; conditions: S. cerevisiae rad50 strain growth inhibition, active compounds read high
Procedure, shortened: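 DNA repair mutant yeast, compound exposure, growth read-out; inhibition is taken relative to vehicle.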

[2] = NCI Yeast Anticancer Drug Screen. Data for the mec2-1 strain (AID 157); conditions: S. cerevisiae mec2-1 strain, active compounds read high
Procedure, shortened: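 mec2-1 yeast strain, carrying an alteration in DNA damage repair or cell cycle control, was exposed to compounds; growth inhibition was measured relative to vehicle-treated controls.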

[3] = NCI Yeast Anticancer Drug Screen. Data for the sgs1 mgt1 strain (AID 161);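 further: 0% = growth of cultures given vehicle only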; conditions: S. cerevisiae sgs1 mgt1 strain, active compounds read high
Procedure, shortened: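 Yeast cells carrying a defined DNA-repair defect were exposed to test compounds. Growth inhibition was measured relative to vehicle-treated controls.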

[4] = NCI Yeast Anticancer Drug Screen. Data for the cln2 rad14 strain (AID 165);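 further: 0% = growth equal to vehicle treated cultures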; conditions: S. cerevisiae cln2 rad14 strain, active compounds read high
Procedure, shortened: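 Yeast carrying cln2 and rad14 alterations (cell cycle control and DNA damage repair) were exposed to compounds. Growth inhibition was measured against vehicle-treated controls.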

[5] = NCI Yeast Anticancer Drug Screen. Data for the bub3 strain (AID 167); conditions: S. cerevisiae bub3 mutant strain, active compounds read high
Procedure, shortened: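 In this screen, a yeast mutant lacking normal mitotic checkpoint function is challenged with compound. Relative growth versus vehicle gives the inhibition value.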

[6] = NCI Yeast Anticancer Drug Screen. Data for the mlh1 rad18 strain (AID 175); conditions: S. cerevisiae mlh1 rad18 strain growth inhibition, active compounds read high
Procedure, shortened: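 Growth inhibition of the yeast strain was measured after compound exposure and expressed relative to vehicle-treated controls. The strain carries defined defects in DNA damage repair.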

[7] = at 5.0 µM (retest, dose inferred, filed as 0.5)
[8] = at 50.0 µM (retest, dose inferred, filed as 5.0)

Measured: growth inhibition

O=[N+]([O-])c1c(Cl)ccc2nsnc12
active: [1]; [8] 97% | [1]; at 50.0 µM 99.4% | [2]; [8] 97% | [2]; at 50.0 µM 99.2% | [3]; [8] 98% | [3]; at 50.0 µM 98.8% | [4]; [8] 84% | [4]; at 50.0 µM 98.6% | [5]; [8] 96% | [5]; at 50.0 µM 98.5% | [6]; [8] 97% | [6]; at 50.0 µM 99%
inactive: [1]; [7] 24% | [2]; [7] -27% | [3]; [7] -14% | [4]; [7] -56% | [5]; [7] -49% | [6]; [7] -50%

O=C(O)c1ccccc1/C=N/O
inactive: [1]; [7] 1% | [1]; [8] -4% | [1]; at 50.0 µM 1.5% | [2]; [7] 2% | [2]; [8] -2% | [2]; at 50.0 µM -4.2% | [3]; [7] 0% | [3]; [8] -2% | [3]; at 50.0 µM 3% | [4]; [7] -2% | [4]; [8] 1% | [5]; [7] 0% | [5]; [8] -1% | [5]; at 50.0 µM 4.4% | [6]; [7] 0% | [6]; [8] -3% | [6]; at 50.0 µM 6.7%
active: [4]; at 50.0 µM 93%

CCC(CO)Nc1nc2cc(Cl)ccc2c2ccc(Cl)cc12 (stereo not given)
inactive: [1]; [7] 19% | [2]; [7] 2% | [3]; [7] 24% | [4]; [7] -4% | [5]; [7] 11% | [6]; [7] 20%
active: [1]; [8] 98% | [1]; at 50.0 µM 93.6% | [2]; [8] 99% | [2]; at 50.0 µM 94.8% | [3]; [8] 97% | [3]; at 50.0 µM 95.6% | [4]; [8] 97% | [4]; at 50.0 µM 89.8% | [5]; [8] 97% | [5]; at 50.0 µM 95.5% | [6]; [8] 96% | [6]; at 50.0 µM 94%

CC(C)Cc1cc(O)cc2ccccc12
inactive: [1]; [7] 4% | [2]; [7] 5% | [3]; [7] 3% | [4]; [7] 2% | [5]; [7] 5% | [6]; [7] 0%
active: [1]; [8] 98% | [1]; at 50.0 µM 98.9% | [2]; [8] 99% | [2]; at 50.0 µM 99.2% | [3]; [8] 98% | [3]; at 50.0 µM 98.5% | [4]; [8] 97% | [4]; at 50.0 µM 98.4% | [5]; [8] 99% | [5]; at 50.0 µM 98.5% | [6]; [8] 98% | [6]; at 50.0 µM 98.8%

Fc1ccc(NC(=S)SCc2ccc(Cl)cc2)c(F)c1
inactive: [1]; [7] 19% | [2]; [7] 11% | [3]; [7] 13% | [4]; [7] -2% | [5]; [7] 19% | [6]; [7] 7%
active: [1]; [8] 99% | [1]; at 50.0 µM 99.3% | [2]; [8] 99% | [2]; at 50.0 µM 99.6% | [3]; [8] 99% | [3]; at 50.0 µM 99.5% | [4]; [8] 99% | [4]; at 50.0 µM 99.4% | [5]; [8] 98% | [5]; at 50.0 µM 99.5% | [6]; [8] 98% | [6]; at 50.0 µM 99.5%

CCOC(=O)C(/C=N\C(=S)Nc1c(CC)cccc1C(C)(C)C)=C(/O)c1ccccc1
inactive: [1]; [7] 7% | [1]; [8] 61% | [1]; at 50.0 µM 51.5% | [2]; [7] 0% | [2]; [8] 46% | [2]; at 50.0 µM 49% | [3]; [7] 17% | [3]; [8] 35% | [3]; at 50.0 µM 64.5% | [4]; [7] -13% | [4]; [8] 43% | [4]; at 50.0 µM 67.2% | [5]; [7] -8% | [5]; at 50.0 µM 55.6% | [6]; [7] 4% | [6]; [8] 48% | [6]; at 50.0 µM 63%
active: [5]; [8] 73%

N#CC1(C#N)C2C=CC(c3coc4cccc2c34)C1(C#N)C#N (stereo not given)
active: [3]; at 50.0 µM 75%
inactive: [1]; [7] 29% | [1]; [8] 37% | [1]; at 50.0 µM 35.6% | [2]; [7] 17% | [2]; [8] 27% | [2]; at 50.0 µM 35.9% | [3]; [7] 32% | [3]; [8] 37% | [4]; [7] 19% | [4]; [8] 27% | [4]; at 50.0 µM 19.2% | [5]; [7] 22% | [5]; [8] 47% | [5]; at 50.0 µM 58.2% | [6]; [7] 26% | [6]; [8] 47% | [6]; at 50.0 µM 57.9%

NC(=O)C(=CNc1nc(-c2ccc(Br)cc2)cs1)C(N)=O
inactive: [1]; [7] -5% | [2]; [7] -11% | [3]; [7] -3% | [4]; [7] -34% | [5]; [7] -11% | [6]; [7] -6%
active: [1]; [8] 92% | [1]; at 50.0 µM 99.5% | [2]; [8] 98% | [2]; at 50.0 µM 99.5% | [3]; [8] 92% | [3]; at 50.0 µM 99.5% | [4]; [8] 94% | [4]; at 50.0 µM 98.9% | [5]; [8] 99% | [5]; at 50.0 µM 99.5% | [6]; [8] 98% | [6]; at 50.0 µM 99.3%

CC1=NN(c2nc(N)nc(NS(=O)(=O)c3cc(C)c(Cl)cc3S)n2)C(C)(C)C1
inactive: [1]; [7] 29% | [1]; [8] 13% | [1]; at 50.0 µM 9.1% | [2]; [7] -1% | [2]; [8] -12% | [2]; at 50.0 µM -9.55% | [3]; [7] -2% | [3]; [8] 9% | [3]; at 50.0 µM 35.9% | [4]; [7] 4% | [4]; [8] 10% | [4]; at 50.0 µM 46.2% | [5]; [7] 11% | [5]; [8] -17% | [5]; at 50.0 µM 9.85% | [6]; [7] -3% | [6]; [8] 4% | [6]; at 50.0 µM 20%

CCCCCCCCCCCCCCSC(=NCC)NCC
active: [1]; [7] 99% | [1]; [8] 99% | [1]; at 50.0 µM 99.2% | [2]; [7] 100% | [2]; [8] 100% | [2]; at 50.0 µM 99.5% | [3]; [7] 100% | [3]; [8] 100% | [3]; at 50.0 µM 99.2% | [4]; [7] 99% | [4]; [8] 99% | [4]; at 50.0 µM 97.4% | [5]; [7] 99% | [5]; [8] 99% | [5]; at 50.0 µM 99.3% | [6]; [7] 99% | [6]; [8] 99% | [6]; at 50.0 µM 99%

Reference: PubChem BioAssay (NCI)
